Results: PubChem BioAssay (EPA / NIEHS)
Records with an inconclusive call do not appear. Some compounds were tested as several samples or in several runs, with calls that do not always agree. Active and inactive are the calls of the source. The calls were made as follows: active = hit-call score of the fitted dose curve at least 0.9, where 1 is the maximum; inconclusive = response in the unintended direction; inactive = score below 0.9.

biological target: rat Thyrotropin Releasing Hormone Receptor (TRH), Trhr (gene 25570) (UniProt Q01717); assay: NVS_GPCR_rTRH: NovaScreen (NVS) G Protein-Coupled Receptor Assay for rat Thyrotropin Releasing Hormone Receptor (TRH) (AID 2283329);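 also: hit means lower bound tracer signal versus DMSO baseline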
Sequence (Q01717 whole entry, looked up): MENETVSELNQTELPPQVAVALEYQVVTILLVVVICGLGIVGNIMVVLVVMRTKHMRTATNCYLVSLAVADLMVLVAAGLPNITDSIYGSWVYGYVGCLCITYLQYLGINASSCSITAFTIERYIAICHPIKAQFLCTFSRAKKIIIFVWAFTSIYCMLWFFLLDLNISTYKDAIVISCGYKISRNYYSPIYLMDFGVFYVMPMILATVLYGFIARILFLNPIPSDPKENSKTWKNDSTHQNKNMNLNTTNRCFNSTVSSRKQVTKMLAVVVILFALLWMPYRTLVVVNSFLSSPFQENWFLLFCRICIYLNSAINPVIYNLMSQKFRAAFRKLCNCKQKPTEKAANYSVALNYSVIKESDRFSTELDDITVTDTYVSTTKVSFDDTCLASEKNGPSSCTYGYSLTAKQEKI
Procedure, shortened: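 Rat forebrain membranes; radioligand displacement at TRH receptor by filter-based scintillation counting, read 4 h after dosing. Duplicate single-point screen at 25 uM, actives rerun in concentration series; loss of signal relative to DMSO.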

Q: C#CCN1C(=O)COc2cc(F)c(N3C(=O)C4=C(CCCC4)C3=O)cc21 was tested. Which outcome did it give?
A: inactive

Q: How did the outcome turn out when O=[N+]([O-])c1c(Cl)c(Cl)c(Cl)c(Cl)c1Cl was run?
A: inactive

Q: ClC1C(Cl)C(Cl)C(Cl)C(Cl)C1Cl (stereo not given) was tested. Which outcome did it give?
A: inactive

Q: How did the outcome turn out when CN1CSC(=S)N(C)C1 was run?
A: inactive

biological target: human Peripheral-type Benzodiazepine Receptor (PBR), TSPO (gene 706) (UniProt P30536); assay: NVS_MP_hPBR: NovaScreen (NVS) Membrane Protein Assay for human Peripheral-type Benzodiazepine Receptor (PBR) (AID 2283331);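 also: hits reduce radioligand binding relative to DMSO baseline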
Sequence (P30536 whole entry, looked up): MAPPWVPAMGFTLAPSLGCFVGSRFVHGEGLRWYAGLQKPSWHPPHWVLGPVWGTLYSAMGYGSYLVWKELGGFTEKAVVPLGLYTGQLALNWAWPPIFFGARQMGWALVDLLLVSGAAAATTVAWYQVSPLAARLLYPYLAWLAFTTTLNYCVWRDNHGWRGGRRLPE
Procedure, shortened: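 Human colonic cell membranes were incubated with test chemical for 1 hour; radioligand binding was measured by filter-based scintillation counting. Primary screen ran in duplicate at 25 uM, with actives followed in concentration series; loss of signal versus DMSO baseline.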

Q: Which AC50 does the source give for CC(C)OC(=O)Nc1cccc(Cl)c1 here?
A: 17.1 µM (active)

Q: With CCOCN(C(=O)CCl)c1c(C)cccc1CC as the compound, how does the AC50 read?
A: 1.88 µM (active)

Q: Which outcome does the source give for O=S1OCC2C(CO1)C1(Cl)C(Cl)=C(Cl)C2(Cl)C1(Cl)Cl (stereo not given) here?
A: inactive

Q: For ClC1C(Cl)C(Cl)C(Cl)C(Cl)C1Cl (stereo not given), which outcome is on record?
A: inactive

Q: CNC(=O)CSP(=S)(OC)OC was tested. Which outcome did it give?
A: inactive

Q: Which outcome does the source give for O=C(O)CCCOc1ccc(Cl)cc1Cl here?
A: inactive

Q: CCN(CC)C(=O)SCc1ccc(Cl)cc1 was tested. Which AC50 did it give?
A: 22.2 µM (active)

Q: With COC(=O)c1ccccc1S(=O)(=O)NC(=O)Nc1nc(C)nc(OC)n1 as the compound, how does the outcome read?
A: inactive

Q: How did the outcome turn out when O=C(O)COc1ccc(Cl)cc1Cl was run?
A: inactive

Q: Which AC50 does the source give for CCC(C)(NC(=O)c1cc(Cl)c(C)c(Cl)c1)C(=O)CCl (stereo not given) here?
A: 25 µM (active)

Q: Which outcome does the source give for COc1nn(CSP(=S)(OC)OC)c(=O)s1 here?
A: inactive

Q: CC1(C)C(C=C(Cl)Cl)C1C(=O)OC(C#N)c1ccc(F)c(Oc2ccccc2)c1 (stereo not given) was tested. Which outcome did it give?
A: inactive

biological target: rat Peripheral-type Benzodiazepine Receptor (PBR), Tspo (gene 24230) (UniProt P16257); assay: NVS_MP_rPBR: NovaScreen (NVS) Membrane Protein Assay for rat Peripheral-type Benzodiazepine Receptor (PBR) (AID 2283335)
Sequence (P16257 whole entry, looked up): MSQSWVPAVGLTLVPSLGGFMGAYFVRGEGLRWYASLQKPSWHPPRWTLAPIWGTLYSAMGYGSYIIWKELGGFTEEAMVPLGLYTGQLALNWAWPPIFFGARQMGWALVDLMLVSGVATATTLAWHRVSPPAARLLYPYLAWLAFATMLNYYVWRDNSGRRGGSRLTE
Procedure, shortened: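 Radioligand displacement, rat kidney membrane prep, 1 h exposure, filter-based scintillation read; DMSO baseline, loss-of-signal scored. Primary screen at 25 uM in duplicate, actives followed up in concentration series.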

Q: CC(C)OC(=O)Nc1cccc(Cl)c1 was tested. Which AC50 did it give?
A: 4.63 µM (active)

Q: O=[N+]([O-])c1c(Cl)c(Cl)c(Cl)c(Cl)c1Cl was tested. Which outcome did it give?
A: inactive

Q: CCOCN(C(=O)CCl)c1c(C)cccc1CC was tested. Which AC50 did it give?
A: 1.45 µM (active)

Q: With O=S1OCC2C(CO1)C1(Cl)C(Cl)=C(Cl)C2(Cl)C1(Cl)Cl (stereo not given) as the compound, how does the outcome read?
A: inactive

Q: With ClC1C(Cl)C(Cl)C(Cl)C(Cl)C1Cl (stereo not given) as the compound, how does the AC50 read?
A: 14.1 µM (active)

Q: What about the outcome of the same compound?
A: inactive

Q: CNC(=O)CSP(=S)(OC)OC was tested. Which outcome did it give?
A: inactive

Q: How did the outcome turn out when O=C(O)CCCOc1ccc(Cl)cc1Cl was run?
A: inactive

Q: How did the AC50 turn out when CCN(CC)C(=O)SCc1ccc(Cl)cc1 was run?
A: 13.5 µM (active)

Q: For O=C1c2ccccc2C(=O)N1SC(Cl)(Cl)Cl, which outcome is on record?
A: inactive

Q: Which AC50 does the source give for CCCN(CCC)c1c([N+](=O)[O-])cc(C(F)(F)F)cc1[N+](=O)[O-] here?
A: 16.5 µM (active)

Q: With CCC(C)(NC(=O)c1cc(Cl)c(C)c(Cl)c1)C(=O)CCl (stereo not given) as the compound, how does the AC50 read?
A: 0.0105 µM (active)

Q: Which AC50 does the source give for COc1nn(CSP(=S)(OC)OC)c(=O)s1 here?
A: 13.1 µM (active)

Q: How did the AC50 turn out when CC1(C)C(C=C(Cl)Cl)C1C(=O)OC(C#N)c1ccc(F)c(Oc2ccccc2)c1 (stereo not given) was run?
A: 10.8 µM (active)
